In PubChem BioAssay AID436 (Emory University Molecular Libraries Screening Center, 2006):
Hit rate of the full screen: of about 72,000 compounds, about 350 (0.49%) were called active. This excerpt belongs to a sample that is enriched for actives. A number with no mark means an inactive call.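 How the source made its calls: active means activity remaining at or below 50% of control, provided the compound also passes the data quality filters; inactive means the rest, including low values that fail the filters.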

These compounds were tested against Ubiquitin carboxyl-terminal hydrolase BAP1 (Homo sapiens) (UniProt Q92560) (assay: BAP1 ubiquitin hydrolase activity blockers – biochemical, Ub-AMC fluorescence, kinetic, primary screen (AID 436;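 further: 100% = DMSO wells rate and 0% = substrate alone blank rate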)). Details: recombinant BAP1, Ub-AMC hydrolysis fluorescence kinetic; at 20 µM; hits give low values.
Sequence of Ubiquitin carboxyl-terminal hydrolase BAP1 (Homo sapiens) (Q92560 whole entry, looked up): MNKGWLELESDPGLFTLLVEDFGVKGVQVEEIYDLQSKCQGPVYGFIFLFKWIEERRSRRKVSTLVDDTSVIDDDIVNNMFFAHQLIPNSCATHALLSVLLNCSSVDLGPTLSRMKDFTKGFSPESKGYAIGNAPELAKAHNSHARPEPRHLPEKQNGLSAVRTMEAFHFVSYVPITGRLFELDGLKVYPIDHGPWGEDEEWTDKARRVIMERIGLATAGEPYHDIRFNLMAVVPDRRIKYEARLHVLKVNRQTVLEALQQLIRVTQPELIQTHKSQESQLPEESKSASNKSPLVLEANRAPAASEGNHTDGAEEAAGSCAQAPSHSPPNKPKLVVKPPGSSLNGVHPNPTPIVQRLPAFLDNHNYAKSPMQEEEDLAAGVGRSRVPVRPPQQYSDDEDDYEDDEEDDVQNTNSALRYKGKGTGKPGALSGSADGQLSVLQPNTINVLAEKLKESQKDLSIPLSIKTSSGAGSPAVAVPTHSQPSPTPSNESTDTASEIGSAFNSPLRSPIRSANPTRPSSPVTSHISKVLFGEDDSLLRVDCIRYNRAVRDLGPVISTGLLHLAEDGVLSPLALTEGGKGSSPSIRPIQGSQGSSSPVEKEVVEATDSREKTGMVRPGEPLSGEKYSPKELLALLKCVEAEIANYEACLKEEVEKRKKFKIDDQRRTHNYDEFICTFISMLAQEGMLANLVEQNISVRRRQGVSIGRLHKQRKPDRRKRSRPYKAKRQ

Compound	activity remaining (% of control)
CC(=O)c1c(O)c(C)c(O)c(Cc2c(O)c3c(c(C(=O)/C=C/c4ccccc4)c2O)OC(C)(C)C=C3)c1O	14.8% (active)
O=C1c2ccccc2C(=O)N1Cc1nc2ccccc2c(=O)n1-c1nccs1	84.5%
COc1ccccc1OC(=O)c1ccc(C)c(S(=O)(=O)N2CCOCC2)c1	104%
CCCCC[n+]1ccc(-c2cc[n+](CCCCC)cc2)cc1	101%
C=CCN1CCC2(C)c3cc(O)ccc3CC1[C@@H]2C (stereo partly drawn)	96.1%
O=C(O)C1C2CCC(O2)C1C(=O)O (stereo not drawn)	97.4%
CCCCCn1c(=O)c(C(=O)NCc2ccccn2)c(O)c2ccccc21	39.6% (active)
Cc1ccc(Cn2c(C)c3cnn(CC(=O)N4CCC5(CC4)OCCO5)c(=O)c3c2C)cc1	105%
